Data: PubChem BioAssay (NCATS)
Unmarked numbers belong to inactive results. Records with an inconclusive call do not appear. Entries that show only a call come without a potency. The source made the active and inactive calls. Calls follow the shape of the dose curve; as a rule, active = well fitted curve in the direction sought with a large enough effect; inconclusive = small, poorly fitted or top-dose-only effect, or another doubt; inactive = no such curve, though single readings can be large; an effect the other way counts as inactive or inconclusive.

Tests used:
[1] = molecular target: Glutathione peroxidase 1 (Homo sapiens) (UniProt P07203); assay: Primary qHTS Assay for Inhibitors of Recombinant Selenoprotein Glutathione Peroxidase 1 (GPX1) (AID 1845191); also: nearly all actives have a fitted effect of over 65% in size
Outline: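 GPX1 10 nM, GR 100 nM, GSH 1 mM, NADPH 0.5 mM, CHP 0.5 mM (final). 30-min cpd preincubation, RT. Ex340/Em450 read t=0, t=15 min.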

[2] = molecular target: Phospholipid hydroperoxide glutathione peroxidase GPX4 (Homo sapiens) (UniProt P36969); assay: Primary qHTS Assay for Inhibitors of Recombinant Selenoprotein Glutathione Peroxidase 4 (GPX4) (AID 1845192); also: nearly all actives have a fitted effect of over 65% in size
Outline: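 qHTS, GR-coupled: GPX4 200 nM + cpd 30 min RT → GSH 1 mM, NADPH 0.5 mM, GR 100 nM → CHP 0.5 mM start; fluor 340/450 at t0 and t15 min; no-enzyme wells as control.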

[3] = molecular target: Luciferin 4-monooxygenase (Photinus pyralis) (UniProt P08659); assay: Primary firefly luciferase (FLuc) qHTS assay for identification of artifact compounds. (AID 1845220); also: nearly all actives have a fitted effect of over 60% in size
Outline: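 qHTS, 15 min compound preincubation with substrate (10 uM luciferin, 10 uM ATP) at RT, then 10 nM FLuc; 5 min; luminescence; % inhibition vs no-enzyme/DMSO controls, 4-parameter Hill fit.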

[4] = Primary fluorescence-based thiol-reactive (MSTI) qHTS assay for identification of artifact compounds. (AID 1845221); also: nearly all actives have a fitted effect of over 65% in size; also: potency is read from the fitted curve at half-maximal effect;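 as to activity change, negative = thiol reactive: series mostly up to about 54 µM; thiol-reactive compounds lower the probe fluorescence signal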
Outline: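 First, 4 uM MSTI in 2% DMSO/PBS pH 7.4 was dispensed; next, compounds were added; then plates sat 1 h at room temperature without light. Finally, emission at 598 nm was recorded.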

[5] = tested on: Nanoluciferase (engineered Oplophorus gracilirostris luciferase); assay: Primary Nanoluciferase (NLuc) qHTS assay for identification of artifact compounds. (AID 1845222); also: series mostly up to about 54 µM
Outline: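 Luminescence read-out of secreted NLuc in S16 cell conditioned medium (1:55); compounds tested with 15 min RT preincubation, then Nano-Glo substrate 1:100, 5 min. % inhibition vs no-enzyme and DMSO controls, 4-parameter Hill fit.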

[6] = Primary redox qHTS assay for identification of artifact compounds. (AID 1845223)
Outline: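 Redox-cycling detection via DTT (250 uM final) oxidation coupled to Amplex Red (25 uM)/HRP (250 mU/mL) in HBSS. 15 min preincubation plus 30 min after DTT, room temperature. Ex/Em 525/598 nm; 4-parameter Hill fit against DMSO and 10 uM DA3003.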

Chain of Phospholipid hydroperoxide glutathione peroxidase GPX4 (Homo sapiens) (P36969 whole entry, looked up): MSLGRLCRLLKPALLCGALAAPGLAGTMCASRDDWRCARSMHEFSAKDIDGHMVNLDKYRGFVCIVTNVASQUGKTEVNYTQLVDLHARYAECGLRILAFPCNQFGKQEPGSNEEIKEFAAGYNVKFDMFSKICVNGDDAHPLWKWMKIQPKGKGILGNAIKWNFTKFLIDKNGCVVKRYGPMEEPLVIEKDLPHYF
Chain of Glutathione peroxidase 1 (Homo sapiens) (P07203 whole entry, looked up): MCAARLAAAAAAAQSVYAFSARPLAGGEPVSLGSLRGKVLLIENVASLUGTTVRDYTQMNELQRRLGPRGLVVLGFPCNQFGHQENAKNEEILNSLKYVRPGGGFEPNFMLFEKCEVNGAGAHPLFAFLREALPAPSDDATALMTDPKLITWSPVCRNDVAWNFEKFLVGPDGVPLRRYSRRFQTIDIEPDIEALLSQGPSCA

CCCCC1CCN(CCCC(=O)c2ccccc2C)CC1
Potency [1]: inactive
Potency [2]: inactive
Potency [3]: inactive
Potency [4]: inactive
Potency [5]: inactive
Potency [6]: inactive

COC(=O)[C@H](O)[C@H]1C(C)(C)[C@H](OC(=O)C(C)C)[C@@]2(O)C(=O)[C@]1(C)C1CC[C@]3(C)C(CC(=O)O[C@H]3c3ccoc3)[C@]13O[C@@H]32 (stereo not given in full)
Potency [1]: inactive
Potency [2]: inactive
Potency [3]: inactive
Potency [4]: inactive
Potency [5]: inactive
Potency [6]: inactive

CC1=CC(=O)CC(C)(C)[C@H]1/C=C/C(CO)O[C@@H]1O[C@H](CO)[C@@H](O)[C@H](O)[C@H]1O (stereo not given in full)
Potency [1]: inactive
Potency [2]: inactive
Potency [3]: inactive
Potency [4]: 11.7 µM (active)
Potency [5]: inactive
Potency [6]: inactive

CO[C@H]1C[C@@H]2CC[C@@H](C)[C@@](O)(O2)C(=O)C(=O)N2CCCC[C@H]2C(=O)O[C@H]([C@H](C)C[C@@H]2CC[C@@H](OP(C)(C)=O)[C@H](OC)C2)CC(=O)[C@H](C)/C=C(\C)[C@@H](O)[C@@H](OC)C(=O)[C@H](C)C[C@H](C)/C=C/C=C/C=C/1C
Potency [1]: inactive
Potency [2]: inactive
Potency [3]: inactive
Potency [4]: inactive
Potency [5]: inactive
Potency [6]: inactive

COc1cc(OC)c(/C=C/S(=O)(=O)Cc2ccc(OC)c(NCC(=O)O)c2)c(OC)c1
Potency [1]: inactive
Potency [2]: inactive
Potency [3]: inactive
Potency [4]: 3.36 µM (active)
Potency [5]: inactive
Potency [6]: inactive

Cc1cnc(NC(=O)Nc2cc(Br)c(C)cc2OCC2CNCCO2)cn1 (stereo not given)
Potency [1]: inactive
Potency [2]: inactive
Potency [3]: inactive
Potency [4]: inactive
Potency [5]: inactive
Potency [6]: inactive

C=C[C@H]1[C@H](O[C@@H]2O[C@H](CO)[C@@H](O)[C@H](O)[C@H]2O)OC=C(C(=O)OC)[C@H]1CC(=O)O
Potency [1]: inactive
Potency [2]: inactive
Potency [3]: inactive
Potency [4]: inactive
Potency [5]: inactive
Potency [6]: inactive

Cc1cc(C(=O)Nc2cccc(C(=O)Nc3cccc(C(F)(F)F)c3)c2)on1
Potency [1]: inactive
Potency [2]: inactive
Potency [3]: inactive
Potency [4]: inactive
Potency [5]: inactive
Potency [6]: inactive

C[C@@H]1O[C@@H](O[C@H]2[C@H](O[C@H]3[C@H](O[C@H]4CC[C@@]5(C)C(CC[C@]6(C)C5CC=C5[C@@H]7CC(C)(C)C[C@@H](O)[C@]7(C)CC[C@]56C)[C@@]4(C)CO)O[C@H](C(=O)O)[C@@H](O)[C@@H]3O)OC[C@H](O)[C@@H]2O)[C@H](O)[C@H](O)[C@H]1O (stereo not given in full)
Potency [1]: inactive
Potency [2]: inactive
outcome [3]: inactive [at 11.6 µM]
activity change, negative = thiol reactive [4]: 129% [at 11.5 µM]
activity, negative = inhibition [5]: -0.768% [at 11.6 µM]
redox activity (% of DA3003) [6]: 17.9% [at 11.5 µM]

CC1=C2C(O)C(=O)OC(c3ccoc3)C2(C)CCC1O (stereo not given)
Potency [1]: inactive
Potency [2]: inactive
Potency [3]: inactive
Potency [4]: inactive
Potency [5]: inactive
Potency [6]: inactive

COc1cc(O)c([C@@H](CC(=O)N2CC(C)CC(C)C2)c2ccc3c(c2)OCO3)c(OC)c1 (stereo not given in full)
Potency [1]: inactive
Potency [2]: inactive
Potency [3]: inactive
Potency [4]: inactive
Potency [5]: inactive
Potency [6]: inactive

Cc1ccc(-c2c(C(=O)CF)n(CCCO)c3ncnc(N)c23)cc1
Potency [1]: inactive
Potency [2]: inactive
Potency [3]: inactive
Potency [4]: inactive
Potency [5]: inactive
Potency [6]: inactive

CC1(C)CCC[C@]2(C)[C@H]3CC(=O)O[C@]3(C)CC[C@@H]12
Potency [1]: inactive
Potency [2]: inactive
Potency [3]: inactive
Potency [4]: inactive
Potency [5]: inactive
Potency [6]: inactive

CC(=O)N[C@@H](C(=O)O[C@H]1CCC(C)(C)[C@@H]2CCC3=C(COC3=O)[C@@]12C)C(C)C
Potency [1]: inactive
Potency [2]: inactive
Potency [3]: inactive
Potency [4]: inactive
Potency [5]: inactive
Potency [6]: inactive

O=C1CCC(=O)N(O)CCCCCNC(=O)CCC(=O)N(O)CCOCCNC(=O)CCC(=O)N(O)CCCCCN1
Potency [1]: inactive
Potency [2]: inactive
Potency [3]: inactive
Potency [4]: inactive
Potency [5]: inactive
Potency [6]: inactive

CC(=O)O[C@@H](CO[C@@H]1O[C@H](CO)[C@H](O)[C@H](O)[C@H]1O)[C@]1(C)C=C2CC[C@@H]3C(C)(C)[C@@H](O)CC[C@@]3(C)[C@@H]2CC1
Potency [1]: inactive
Potency [2]: inactive
Potency [3]: inactive
Potency [4]: inactive
Potency [5]: inactive
Potency [6]: inactive

O=C(NCc1cccc(O)c1)c1cc2cc(F)ccc2[nH]1
Potency [1]: inactive
Potency [2]: inactive
Potency [3]: inactive
Potency [4]: inactive
Potency [5]: inactive
Potency [6]: inactive

CN1C2CCC1CC(OC(=O)[C@H](CO)c1ccccc1)C2 (stereo not given in full)
Potency [1]: inactive
Potency [2]: inactive
Potency [3]: inactive
Potency [4]: inactive
Potency [5]: inactive
Potency [6]: inactive

CC(C)(O)/C=C/CC(C)(O)C1C(O)CC2(C)C3CCC4C(C)(C)C(=O)CCC4(C)C3CCC12C (stereo not given)
Potency [1]: inactive
Potency [2]: inactive
Potency [3]: inactive
Potency [4]: inactive
Potency [5]: inactive
Potency [6]: inactive

C=C[C@]1(C)C=C2CCC3C(C)(CCC[C@@]3(C)C(=O)O)C2CC1 (stereo not given in full)
Potency [1]: inactive
Potency [2]: inactive
Potency [3]: inactive
Potency [4]: inactive
Potency [5]: inactive
Potency [6]: inactive
